Among the data in PubChem BioAssay (EPA / NIEHS) are outcome and AC50 values, retold here.

Molecules are shown by their SMILES. Activity calls are given as the source filed them. Rule for the calls: active = hit-call score of the fitted dose curve at least 0.9, where 1 is the maximum; inactive = score below 0.9.

This experiment deals with Retinoic acid receptor alpha (Homo sapiens) (UniProt P10276). Put plainly: ATG_DR5_RAR_CIS: Attagene CIS-FACTORIAL HepG2 Assay for human Retinoic Acid Receptor Alpha (RARE), DR5 submotif (AID 2282934).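 For AC50: reporter responds to endogenous RAR alpha beta and gamma in HepG2 not RARA alone.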 The following applies: HepG2 Attagene cis-factorial RARE DR5 reporter, mRNA; actives raise or lower the signal. As for the experimental part: ATG_CIS is a cell-based, multiplexed-readout assay that uses HepG2, a human liver cell line, with measurements taken at 24 hours after chemical dosing in a 24-well plate.ATG_DR5_RAR_CIS is one of 52 assay component(s) measured or calculated from the ATG_CIS assay. It is designed to make measurements of mRNA induction, a form of inducible reporter, as detected with fluorescence intensity signals by Reverse transcription polymerase chain reaction (RT-PCR) and Capillary electrophoresis technology.Data from the assay component ATG_DR5_RAR_CIS was analyzed into 1 assay endpoint. This assay endpoint, ATG_DR5_CIS, was analyzed with bidirectional fitting relative to DMSO as the negative control and baseline of activity. Using a type of inducible reporter, measures of mRNA for gain or loss-of-signal activity can be used to understand the reporter gene at the transcription factor-level as they relate to the gene RARA and RARB and RARG. Furthermore, this assay endpoint can be referred to as a primary readout, because this assay has produced multiple assay endpoints where this one serves a reporter gene function. To generalize the intended target to other relatable targets, this assay endpoint is annotated to the nuclear receptor intended target family, where the subfamily is non-steroidal.
Chain of Retinoic acid receptor alpha (Homo sapiens) (P10276 whole entry, looked up): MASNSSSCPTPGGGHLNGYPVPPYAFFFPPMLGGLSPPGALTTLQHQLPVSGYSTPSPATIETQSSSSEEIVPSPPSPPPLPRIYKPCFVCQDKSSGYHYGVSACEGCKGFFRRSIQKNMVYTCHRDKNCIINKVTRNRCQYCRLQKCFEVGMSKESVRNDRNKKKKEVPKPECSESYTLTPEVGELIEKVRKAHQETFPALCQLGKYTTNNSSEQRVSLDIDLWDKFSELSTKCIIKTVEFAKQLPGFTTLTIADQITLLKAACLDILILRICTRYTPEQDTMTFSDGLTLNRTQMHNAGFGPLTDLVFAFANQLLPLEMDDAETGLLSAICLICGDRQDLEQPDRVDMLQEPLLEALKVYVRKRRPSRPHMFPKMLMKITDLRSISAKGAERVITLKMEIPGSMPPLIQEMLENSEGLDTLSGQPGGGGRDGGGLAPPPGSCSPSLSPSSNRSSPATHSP
Human liver HepG2 cells are transiently transfected with multiple reporter transcription units (MRTUs) in 6-well plates using FuGene 6 reagent (Roche; 3 ml FuGene/1 mg DNA). The MRTU constructs are regulated by a cis-regulating element (promoter). […] A major difference between the CIS and TRANS system is that in CIS activities of endogenous TFs are measured, whereas the TRANS assay evaluates changes in activities of exogenous, chimeric NR-Gal4 proteins. […] At the end of 24 hour incubation, total RNA was isolated using TriZol reagent (Invitrogen). The isolated RNA is then reverse-transcribed using oligo(dT) primer and Mo-MLV reverse transcriptase (Invitrogen) with DNAse I (Ambion) treatment for 30 min. The one-tenth of the produced cDNA was amplified by PCR using Taq DNA polymerase (Invitrogen) and two reporter sequence-specific primers. The PCR products were fluorescently labeled by primer extension with 6-arboxyfluorescein (6-FAM) 5'-labeled reporter sequence-specific primer (2 min at 95 C, 20 s at 68 C and 10 min at 72 C) and these products were digested with 5U of HpaI (New England Biolabs) for 2h at 37 C. The fragments were purified using Qiaquick PCR columns (Qiagen), analyzed on an ABI 3130xL genetic analyzer (Applied Biosystems) with peak positions identified by using a set of X-rhodamine (ROX)-labeled MapMarker1000 molecular weight standards (BioVentures). The raw capillary electrophoresis data was processed using Attagraph software (Attagene).
For the compound `COc1cccc2c1C(=O)c1c(O)c3c(c(O)c1C2=O)C[C@@](O)(C(=O)CO)C[C@@H]3O[C@H]1C[C@H](N)[C@H](O)[C@H](C)O1`, the compound was classed as inactive.
As to `Cc1ccc(N(C)C)cc1`, the result was inactive.
The same measure, in the same setting: the value for `OC[C@@H](O)[C@@H](O)[C@H](O)[C@H](O)CO` was “inactive”.
On the same count and under the same terms, under `C1CCC(SSC2CCCCC2)CC1` stands “inactive”.
Still for that read-out and setting: the value for `C[C@]12C=CC(=O)C=C1CC[C@@H]1[C@@H]2C(=O)C[C@@]2(C)[C@H]1CC[C@]2(O)C(=O)CO` was “inactive”.
A word on the AC50: it is the concentration giving half of the maximal activity seen. Consider `CC(C)(C)c1cc(O)c(C(C)(C)C)cc1O`, for which the AC50 is 57.1 µM (active).
Consider `Cc1ccc(C)c(O)c1C`, for which the compound was called inactive.
Turning to `Nc1ccc(S(=O)(=O)c2ccc(N)cc2)cc1`, the compound was classed as inactive.
Same read-out and setting: under `Cc1ccc2ncccc2c1` stands “inactive”.
As for `CC1(C)NC(=O)NC1=O`, the call was inactive.
For `O=c1c(O)c(-c2ccc(O)c(O)c2)oc2cc(O)cc(O)c12`, the result was inactive.
Still for that read-out and setting: under `COC(=O)c1ccc(O)cc1` stands “inactive”.
As to `CCCCCCCCCCCCCO`, the AC50 is 11.7 µM (active).
As for `COc1cc(/C=C/C(=O)CC(=O)/C=C/c2ccc(O)c(OC)c2)ccc1O`, the concentration at half-maximal activity (AC50) was 25.9 µM (active).
Regarding `CCc1c(C(=O)NN2CCCCC2)nn(-c2ccc(Cl)cc2Cl)c1-c1ccc(Br)cc1`, the AC50 is 2.16 µM (active).
`Cc1nc(C)nc(N2C[C@@H](C)N(c3ccnc([C@@H](C)O)n3)[C@@H](C)C2)n1`: the compound was classed as inactive.
As to `Clc1cc(Cl)c(Cl)cc1Cl`, the result was inactive.
Same read-out and setting: the value for `Nc1ccc2c(c1)C(=O)c1ccccc1C2=O` was “inactive”; that for `CCCc1cc(=O)[nH]c(=S)[nH]1` was “inactive”.
Still for that read-out and setting: under `NCCO` stands “inactive”.
For `CCOC(=O)CCC(=O)OCC`, the call was inactive.
With `CC(=O)OCCOCCOCCOC(C)=O`, the call was inactive.
The same measure, in the same setting: under `CCCCCC(=O)O` stands “inactive”; under `COCCOC[C@H](CC1(C(=O)NC2CCC(C(=O)O)CC2)CCCC1)C(=O)Oc1ccc2c(c1)CCC2` (stereo not given in full), “inactive”.
On the same count and under the same terms, under `COc1ccc(C)cc1N` stands “inactive”; under `Nc1ccccc1N`, “inactive”; under `CCCCCCCCCCCCCCCCCC(=O)O`, “inactive”.
Turning to `O=C(N[C@@H](Cc1ccccc1)[C@@H](O)C(=O)N1C[C@@H](O)[C@@H](O)C1)c1cc2cc(Cl)ccc2[nH]1`, the call was inactive.
For `CCCCOC(=O)CCCCCCCCC(=O)OCCCC`, the compound was classed as inactive.
Still for that read-out and setting: the value for `CCOc1ccc2c(c1)C(C)=CC(C)(C)N2` was “inactive”.
Still for that read-out and setting: the value for `Cc1oc(-c2ccccc2)nc1CCOc1cccc2c1ccn2CCC(=O)O` was “inactive”; that for `COCCOCCOC` was “inactive”; that for `CC(C)c1ccc(C(=O)N=C(N)N)cc1S(C)(=O)=O` was “inactive”.
Same read-out and setting: under `CC=Cc1ccc(O)c(OC)c1` stands “inactive”.
Turning to `CC(=O)C(C)=CC1C(C)=CCCC1(C)C` (stereo not given), the result was inactive.
The same measure, in the same setting: the value for `COc1ccc(S(=O)(=O)N2C(=O)[C@@](c3ccccc3OC)(N3C[C@H](O)C[C@H]3C(=O)N(C)C)c3cc(Cl)ccc32)c(OC)c1` was “inactive”; that for `C=CCc1ccc(O)c(OC)c1` was “inactive”.
Same read-out and setting: the value for `Cc1ccc(C(C)C)c(O)c1` was “inactive”.
As to `CC1=C(/C=C/C(C)=C/C=C/C(C)=C/CO)C(C)(C)CCC1`, the AC50 is 0.104 µM (active).
Take `Cc1cccc(C)c1O`: the outcome was inactive.
